Assay outcomes from PubChem.
Only some compounds are listed: those with a hit (about 0.9% of all), similar ones and a draw of the others.
BioA inh: BioA (M. tuberculosis) enzyme inhibition. purified M. tuberculosis BioA enzyme, plate reader. actives 0.096% (n = 360,000). AID 602481. inhibition, % at 9.99 µM; in the data active = inhibition above about 40%
PfHsp40 rescue: restores yeast growth despite PfHsp40 toxicity | AID 504582 | S. cerevisiae expressing PfHsp40, growth rescue, ATP luminescence | actives 0.68% (n = 340,000) | growth rescue, % at 12.5 µM; in the data active = growth rescue above about 28%, passing the limit was not always enough;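 also: yeast W303a lacking pdr1 and pdr3 grown in galactose medium; growth measured after three days at 30 °C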
Sa ugtP lethal: growth inhibition of S. aureus ugtP deletion strain. growth inhibition, % (no concentration beside the values). actives 0.54% (n = 330,000). S. aureus RN4220 ugtP deletion, OD600 growth, 16 h; in the data active = growth inhibition above about 68%;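 also: plate controls were untreated wells for no effect and antibiotic for full effect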
Mtb betalactam: beta-lactam sensitization of Mtb H37Rv. M. tuberculosis H37Rv growth with meropenem, percent inhibition. inhibition, % at 25 µM. actives 0.27% (n = 330,000); call rule not given here;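 also: growth measured after seven days incubation then overnight dye step; 0% = bacteria only wells and 100% = bacteria with antibiotic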
RN4220 kill: kills Staphylococcus aureus RN4220; S. aureus RN4220 growth, OD600, 16 h; inhibition, % (no concentration beside the values); actives 0.33% (n = 330,000); AID 1259311; in the data active = inhibition above about 85%;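 also: plate controls were untreated cells for no effect and reference antibiotic for full effect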
Starred values were filed as active, the others as inactive; ? = inconclusive; · = no result given; ! = a repeat was not active.

SMILES	BioA inh	PfHsp40 rescue	Sa ugtP lethal	Mtb betalactam	RN4220 kill
Cc1nc2ccc(NC(=O)COc3cccc(F)c3)cc2s1	·	242*	-5	92	9
COc1ccc(C=CC(=O)Nc2cc(S(=O)(=O)N3CCCCC3)ccc2N2CCCCC2)cc1OC	·	·	-7	·	9
CCCCN1C(=S)NCC1Cc1cccc2ccccc12 (stereo not given)	·	·	5	·	4
COc1ccc(NC(=O)Nc2ccc3c(c2)C(=O)N(C(C)CO)CC(C)C(CN(C)C(=O)Nc2ccc(OC)cc2)O3)cc1 (stereo not given)	·	·	-2	·	1
COc1ccccc1OCC(=O)NN=CC=Cc1ccc([N+](=O)[O-])o1	·	·	100*	·	101*
O=C(C(=C([O-])c1ccccc1)[n+]1ccccc1)c1ccc([N+](=O)[O-])cc1	·	·	-8	·	-2
NC(=S)NN=Cc1nccc2c(C(F)(F)C(F)(F)C(F)(F)F)cccc12	-2	·	·	·	·
Cc1ccc(N=Nc2ccc(O)cc2)c(Br)c1	1	201*	79	94	6
CCN(CC)C1CC(=O)N(c2cccc(Cl)c2)C1=O (stereo not given)	-1	79*	16	-1	5
N#Cc1ccc(-c2ccc3c(c2)[C@H]2[C@H](CCN2C(=O)c2ccc(F)cc2)[C@H](CO)N3)cc1	10	·	·	·	·
Cc1cc(C)c2nc(NC(=O)c3ccc([N+](=O)[O-])o3)sc2c1	-2	-3	99*	7	8
CCCCCCCCCCCC(=O)NC(C(=O)O)C(O)c1ccccc1 (stereo not given)	0	59*	15	-5	8
N=c1c2c(-c3ccccc3)c(-c3ccccc3)n(Cc3ccccc3)c2ncn1CCO	13	1	91*	82	-3
COc1cc(NC(=O)COc2cc(O)c3c(c2)OC(C)(C)CC3=O)cc(OC)c1	1	7	8	-4	22
CC(C)OC(=O)c1cc2c(=O)[nH]c(C(Cl)(Cl)Cl)nc2o1	·	1	87*	-3	92*
COc1ccccc1C1=CC(=O)CC(c2ccc(F)cc2)C1 (stereo not given)	·	·	6	·	0
CCCCCCSc1ccc(C2N[C@@](C)(C(=O)OC)C3C(=O)N(CC)C(=O)C23)cc1 (stereo not given in full)	·	·	18	·	9
O=c1oc2ccccc2c2oc3cc(O)c(O)cc3c12	·	-1	-6	77	9
COc1ccc(N2CCN(C(=O)c3ccc(C)cc3)CC2)c([N+](=O)[O-])c1	·	33*	6	2	9
O=C(NC(=S)Nc1cccnc1Cl)c1ccc(Cl)cc1	3	11	88*	2	5
O=C1C=C(c2ccccc2)C[C@H](c2cccs2)[C@H]1n1nnc([N+](=O)[O-])n1	·	0	100*	100	59
O=Cc1cc2ccccc2nc1SCc1ccc(Cl)cc1	·	-1	10	14	-8
CC(=O)N(CC(C)C(=O)O)c1c(I)cc(I)c(N)c1I (stereo not given)	0	-1	10	-2	6
CC(=O)c1ccc(NC(=O)c2ccc([N+](=O)[O-])o2)cc1	0	1	66	100	26
COc1cc(/C=C2\SC(=S)N(NS(=O)(=O)c3ccccc3)C2=O)cc(OC)c1OC	0	41*	2	16	15
SMILES	BioA inh	PfHsp40 rescue	Sa ugtP lethal	Mtb betalactam	RN4220 kill
COc1ccc(CCNC(=O)c2nnn(-c3cc(C)cc(C)c3)c2N)cc1OC	0	?	12	0	4
NC1=NCC(Cc2ccc(O)cc2)N1CCCCC1CCCCC1 (stereo not given)	·	·	100*	·	101*
CC1CN(C(C)CO)C(=O)c2cc(NS(=O)(=O)c3cn(C)cn3)ccc2OC1CN(C)Cc1ccc(C(=O)O)cc1 (stereo not given)	·	·	4	·	7
CCOC(=O)C1C2COc3ccc(Br)cc3C2N2C(=O)C(C)NC(=O)[C@@]12C (stereo not given in full)	·	·	-13	·	8
Cc1cc(Cl)ccc1C(=O)C1CCCN(C(=O)c2cncs2)C1 (stereo not given)	4	377*	2	3	4
CCC(C)n1c(=O)c(C(=O)Nc2ccccc2S(N)(=O)=O)c(O)c2ccccc21 (stereo not given)	0	0	76	-4	103*
O=C1C(Cc2ccccc2)Nc2ncnc(N3CCc4ccccc4C3)c2N1Cc1ccc(Cl)cc1 (stereo not given)	-2	38*	·	3	·
CC1C=C(C(=O)N2CCN(Cc3ccccc3)CC2)OC(OCc2ccc(CO)cc2)C1 (stereo not given)	·	·	2	·	4
CC(C)NC(=O)Nc1ccc2c(c1)C(=O)N(C(C)CO)CC(C)C(CN(C)S(=O)(=O)c1cccs1)O2 (stereo not given)	·	·	0	·	5
O=C(O)c1ccc(N/N=C/c2cccc(C(F)(F)F)c2)cc1	0	64*	·	6	·
N#CC(c1cccc(Cl)c1)c1ccc2c(C(F)(F)F)cc(C(F)(F)F)nc2n1 (stereo not given)	·	0	97*	75	97*
O=[N+]([O-])c1ccc(C[n+]2cccc3c4ccccc4ccc32)cc1	·	-2	-4	8	-3
O=C(Nc1ccccc1)c1ccc(Nc2c([N+](=O)[O-])cc([N+](=O)[O-])c3ccccc23)cc1	·	-1	·	2	·
O=C(/C=C/c1cccc(C(F)(F)F)c1)Nc1cccc(C(F)(F)F)c1	0	83*	100*	97	100*
Cc1ccc(C2CC=C(C(=O)O)CN2S(=O)(=O)c2ccccc2C)cc1 (stereo not given)	·	·	-8	·	7
CC(=O)c1ccc(N=Nc2ccc(C)cc2)cc1	·	0	4	·	-2
N=C(N)c1ccc(O)cc1	-2	-2	0	2	3
C[C@H]1CCC/C=C/[C@@H]2C[C@H](O)C[C@H]2[C@H](O)/C=C/C(=O)O1	-1	47*!	·	1	·
CC(C)(C)OC(=O)CC1CC=CCC(CC(=O)N(CCO)Cc2ccccc2)C(=O)NC(c2ccccc2)COC1=O (stereo not given)	·	·	4	·	5
COC(=O)C1=C(C(=O)OC)C2Nc3ccccc3[C@@]23CC(C(=O)OC)N(C(=O)c2ccco2)C3=N1 (stereo not given in full)	·	·	5	·	4
Cc1cc(C(=O)OCC(=O)NC2CCCC(C)C2C)c(C)o1 (stereo not given)	-1	62*	4	1	-1
CCOc1cc(/C=C\[N+](=O)[O-])ccc1OCC(=O)N1CCOCC1	·	35*	-8	-7	4
COc1c(F)cccc1C1=CC(=O)CC(c2ccc3c(c2)OCO3)C1 (stereo not given)	·	·	6	·	2
NC(N)=NN=Cc1ccc(OCc2ccc(Cl)cc2)cc1	·	·	100*	·	100*
CC1(C)S[C@@H]2[C@H](NC(=O)[C@H](N)c3ccc(O)cc3)C(=O)N2[C@H]1C(=O)O	-1	-1	·	-2	·
SMILES	BioA inh	PfHsp40 rescue	Sa ugtP lethal	Mtb betalactam	RN4220 kill
O=C(NNc1nc2cc3c(cc2s1)OCO3)c1cccc(F)c1	0	40*	-5	-2	6
COc1ccccc1-c1sc2ccccc2c1-c1ccc2c(c1)OCCO2	-1	1	99*	7	-10
O=C(/C=C/c1cccc(Cl)c1)Nc1ncccn1	·	-1	-1	0	8
CCOc1cccc(C(=O)NC(=S)Nc2ccccc2)c1	·	1	-5	12	4
CC1(C)c2ccccc2N2CCC(=O)NC21C=Cc1ccco1 (stereo not given)	·	·	-7	·	-1
Cc1noc(C)c1COc1ccc(C(=O)OC(C)C(=O)Nc2ccc(N3CCOCC3)cc2)cc1 (stereo not given)	-7	67*	12	-6	4
Cc1ccc(NS(=O)(=O)c2ccc3[nH]c(=O)sc3c2)cc1	-3	-1	100*	-8	-9
